The list is not random: actives were taken first. Their share in the collection is about 3.8%.
NTR1 agonist: agonists of human NTR1, primary screen, imaging, U2OS cells, beta-arrestin-GFP, high content. Neurotensin receptor type 1 (Homo sapiens), P30989. NTR1-U2OS beta-arrestin-GFP spot imaging, agonist mode. activation, % at 20 µM. 330,000 compounds, 0.17% hits. AID 493036, 2011;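 active = activation at or above 40% of the spot to cytoplasm intensity ratio, with at least 20 cells analyzed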;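 also: 0% = DMSO without peptide and 100% = 100 nM NTR1 peptide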
Target sequence (P30989 whole entry, looked up): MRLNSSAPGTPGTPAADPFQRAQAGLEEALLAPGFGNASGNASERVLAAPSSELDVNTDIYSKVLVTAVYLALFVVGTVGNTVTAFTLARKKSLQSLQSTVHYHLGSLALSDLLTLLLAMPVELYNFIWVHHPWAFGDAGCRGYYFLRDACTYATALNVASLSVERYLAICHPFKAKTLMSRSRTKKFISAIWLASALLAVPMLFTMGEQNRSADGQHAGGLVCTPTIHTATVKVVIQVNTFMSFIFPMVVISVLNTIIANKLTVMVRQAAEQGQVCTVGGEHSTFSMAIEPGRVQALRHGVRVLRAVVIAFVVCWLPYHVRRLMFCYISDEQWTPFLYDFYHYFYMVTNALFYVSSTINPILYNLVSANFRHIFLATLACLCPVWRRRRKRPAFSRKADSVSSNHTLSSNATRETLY
697 NFkB inh: inhibitors of PMA/ionomycin-induced NF-kB reporter, 697 cells, primary screen, B-cell NF-kB inhibitor project, cell-based, luminescence, uHTS | 330,000 compounds, 0.33% hits | inhibition, % at 4 µM | AID 435022, 2010 | 697 B-cell NF-kB luciferase reporter, 16 h; in the data active = inhibition above about 35%
Jurkat NFkB inh: inhibitors of induced NF-kB luciferase reporter, primary screen, TCR NF-kB activation inhibitor project, cell-based, luminescence, uHTS. Jurkat, PMA/ionomycin-induced NF-kB luciferase reporter. inhibition, % at 4 µM. 330,000 compounds, 0.53% hits; in the data active = inhibition above about 50%
Beta apoptosis: inhibitors of cytokine-induced beta cell apoptosis, primary screen, luminescence; protection from apoptosis, % (no concentration beside the values); AID 435005, 2010; 300,000 compounds, 0.8% hits; INS-1E cytokine-induced death, ATP luminescence, 48 h; percent of positive-control rescue, neutral wells zero;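 active = Every replicate reaches about 75%, or at least half do and their mean reaches it too, limit read from the data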;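 also: 0% = cytokine-treated negative control wells and 100% = positive control rescue; higher means more ATP so stronger rescue from cytokine killing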
Mdm2 MdmX PPI: inhibitors of human Mdm2-MdmX association, primary screen, cell-based, luminescence, split luciferase, SaOS-2, uHTS | SaOS-2 split-luciferase Mdm2/MdmX complementation | inhibition, % at 8 µM | 330,000 compounds, 3% hits;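 active = inhibition of at least 50% at 8 µM in the primary screen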
A1 inh: caspase 3/7 activation in MEF A1-2A-BIM cells, primary screen, A1 inhibitor project, cell-based, luminescence, HTS | Caspase-Glo 3/7 luminescence, 3 h; percent of clofoctol response, vehicle zero | caspase activation, % (test concentration not listed) | 330,000 compounds, 0.066% hits;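 active = over half of replicate activation scores above 10%, or exactly half above 10 with the replicate mean above 10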
697 NFkB conf: PMA/ionomycin-induced NF-kB reporter inhibitors, 697 retest, confirmation, B-cell NF-kB inhibitor project, cell-based, luminescence, single concentration. 2,000 compounds, 35% hits. 697 B-cell NF-kB luciferase, 16 h. shares compounds with 697 NFkB inh. inhibition, % at 4 µM. AID 449746, 2010; in the data active = inhibition mostly above about 28%, no sharp cut-off; inactive = mostly below about 22%
* marks the source's active call; other numbers are inactive results; . = no result given.

SMILES	NTR1 agonist	697 NFkB inh	Jurkat NFkB inh	Beta apoptosis	Mdm2 MdmX PPI	A1 inh	697 NFkB conf
CSc1ccc(/C=N/Nc2ccc(Cl)c(C(=O)O)c2)cc1	4	-370	-114	-16	-225	-7	-26
O=C1/C(=C/Nc2ccc3c(c2)OCO3)CCc2ccccc21	2	-469	-58	29	10	-8	-251
COc1ccc(C(=O)N=c2nc3ccccn3s2)cc1	0	-389	-83	29	30	-12	-282
CCN(CC(=O)Nc1c(F)cccc1F)C(=O)C1(c2ccccc2)CC1	1	50*	7	7	1	0	19*
Cc1ccc(C(=O)NCCCNC(=O)COc2ccc(C)c(C)c2)cn1	0	7	0	-1	17	1	.
CC(C)(C)c1ccc(-c2nnc(SCC(=O)NC3CC3)o2)cc1	-2	57*	-78	-4	-61	-1	39*
Cc1ccccc1Cn1cnc2c(cnn2C(C)(C)C)c1=O	-1	2	7	1	12	1	.
COC(=O)[C@H]1Cc2c([nH]c3ccccc23)[C@H](c2ccccc2)N1	-2	3	-6	-2	14	1	.
O=C(Nc1ccccc1Cl)c1ccccc1	-1	-3	-28	-3	-1	0	.
O=C(CCN1C(=O)/C(=C\c2ccc(F)cc2)SC1=S)Nc1ccc(O)cc1	2	-32	1	-9	-10	1	.
Cn1c(SCC(=O)NCCc2ccccc2)nnc1C1CCCCC1	-1	7	6	-2	9	1	.
O=C(CSc1nnc2ccc(-c3ccccn3)nn12)Nc1ccccc1F	1	11	10	.	-26	-1	.
Oc1cc(NCc2ccc(Cl)cc2)cc2cccnc12	-1	6	-4	-1	47	-1	.
COc1ccc(Cl)cc1C(=O)NNC(=O)c1ccc(F)c(S(=O)(=O)N2CCOCC2)c1	1	5	11	2	25	0	.
CC/C(=N/Nc1ccc(Cl)cc1)c1cnnc(SC)n1	1	36*	-4	-5	-16	0	17
CN(c1ccccc1)c1nccc(=O)[nH]1	0	-30	-5	-12	4	1	.
CCCCCOc1ccc(NC(=O)C(=O)NCCCn2ccnc2)cc1	-1	48*	11	21	0	1	53*
CNC(=S)N/N=C/c1cn(CCOc2cccc(OC)c2)c2ccccc12	1	40*	-8	10	32	-1	-11
CSc1ccc(C2Nc3cccc4cccc(c34)N2)cc1	1	-266	30	4	19	1	-71
Cc1nnc2sc(SCc3ccc(Br)cc3)nn2c1=O	-1	37*	-5	-4	10	1	13
CCCNC(=O)NC(=O)CSc1nc2ccccc2c(=O)n1Cc1ccncc1	0	7	14	3	23	0	.
Cc1ccc(NC(=O)CCc2nnc3ccc(N4CCOCC4)nn23)cc1C	2	-16	-1	-6	-8	0	.
CCCn1nc(Oc2nc(NCC)nc(NC(C)C)n2)ccc1=O	-2	62*	11	5	35	1	26
Cn1c(=S)[nH]c2sc3c(c2c1=O)CCC(C(C)(C)C)C3 (centres undefined)	8	-121	-63	23	-10	-1	.
CCc1[nH]nc2c1C(c1ccc(Br)s1)C(C#N)=C(N)O2 (centres undefined)	7	43*	9	-10	40	1	23
SMILES	NTR1 agonist	697 NFkB inh	Jurkat NFkB inh	Beta apoptosis	Mdm2 MdmX PPI	A1 inh	697 NFkB conf
COc1cc(/C=N/NC(=O)C2CC(=O)N(c3ccc(C)cc3)C2)cc(OC)c1OC (centres undefined)	2	35	12	-1	-3	0	21
COc1ccc(Cc2nc(-c3ccc(NC(=O)c4cccnc4)cc3)no2)cc1	0	51*	-4	107*	9	0	33*
COc1ccc(/C=N\NC(=O)c2ccc(F)cc2)cc1COc1ccccc1C(N)=O	3	-8	13	1	6	0	.
Cc1nc2cc(-c3ccc(Cl)cc3)nn2c(C)c1CCC(=O)NC(C)c1ccc2c(c1)OCCO2 (centres undefined)	11	37*	34	10	0	-1	27*
Cc1ccc(-c2nc(CS(=O)CC(=O)NCCCN3CCN(Cc4ccccc4)CC3)c(C)o2)cc1 (centres undefined)	-1	-29	33	18	16	1	.
O=c1[nH]c(NC2CCN(S(=O)(=O)c3ccccc3C(F)(F)F)CC2)nc2c1CCCC2	2	44*	36	.	27	.	26
COc1cc(-c2nc(S(=O)(=O)c3ccc(C)cc3)c(N3CCOCC3)o2)cc(OC)c1OC	0	42*	3	0	31	1	20
CCc1n[nH]c(=S)n1/N=C/c1cc(Br)c(O)c(OC)c1	0	36*	-1	2	23	-1	-2
Cc1nn(C)c(C)c1CN(C)C(=O)c1cnn2c1NC(c1ccccc1)CC2C(F)(F)F (centres undefined)	2	39*	14	31	5	-1	27
O=C(NNC(=O)C12CC3CC(CC(Br)(C3)C1)C2)c1ccccc1F	-2	44*	3	11	-9	1	43*
COc1ccc(/C=C2\SC(=S)N(CCCC(=O)Nc3ccc(C(=O)O)cc3)C2=O)cc1OC	0	26	-20	-2	8	1	.
CCOC(=O)c1ccc(NC(=O)c2nc(SC)ncc2Cl)cc1	1	-14	-42	1	-18	0	.
CCOC(=O)c1ccc2nc(NC(=O)c3ccco3)sc2c1	-1	-302	-90	16	-233	1	-273
Cc1cc2nccc(-c3ccc(OCCCF)cc3)n2n1	0	19	10	-3	12	0	.
Cc1nn(CCCC(=O)NCCCN2CCN(C)CC2)c(=O)c2c1sc1ccccc12	0	-13	9	-3	-2	0	.
COc1ccc(/C=C2/SC(=S)N(CCC(=O)N3CCN(C)CC3)C2=O)cc1	4	1	-3	-15	12	0	.
